Records with an inconclusive call do not appear. The source made the active and inactive calls. Unless noted, calls follow the shape of the dose curve; as a rule, active = well fitted curve in the direction sought with a large enough effect; inconclusive = small, poorly fitted or top-dose-only effect, or another doubt; inactive = no such curve, though single readings can be large; an effect the other way counts as inactive or inconclusive.
Tests used:
3D7 = experiment: qHTS profiling for inhibitors of Plasmodium falciparum proliferation (AID 504749); also: nearly all actives have a fitted effect of over 60% in size; also: potency is read from the fitted curve at half-maximal effect; details: P. falciparum in erythrocytes, SYBR Green DNA, 72 h; series mostly up to 28.7 µM
Method in brief: (§1)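 Quantitative HTS: compounds pinned into medium, infected erythrocytes added (0.3% parasitemia, 2.5% hematocrit), 72 h culture at 37 C under 5% CO2. Saponin/Triton lysis with SYBR Green I, overnight RT, then fluorescence read.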

AA1029 = experiment: as above; details: P. falciparum in erythrocytes, SYBR Green DNA, 72 h; series mostly up to 28.7 µM
Method in brief: as §1

CP185 = experiment: as above; details: P. falciparum in erythrocytes, SYBR Green DNA, 72 h; series mostly up to 28.7 µM
Method in brief: as §1

CP238 = experiment: as above; details: P. falciparum in erythrocytes, SYBR Green DNA, 72 h; series mostly up to 28.7 µM
Method in brief: as §1

CP247 = experiment: as above; details: P. falciparum in erythrocytes, SYBR Green DNA, 72 h; series mostly up to 28.7 µM
Method in brief: as §1

CP260 = experiment: as above; details: P. falciparum in erythrocytes, SYBR Green DNA, 72 h; series mostly up to 28.7 µM
Method in brief: as §1

CP265 = experiment: as above; details: P. falciparum in erythrocytes, SYBR Green DNA, 72 h; series mostly up to 28.7 µM
Method in brief: as §1

CP305 = experiment: as above; details: P. falciparum in erythrocytes, SYBR Green DNA, 72 h; series mostly up to 28.7 µM
Method in brief: as §1

Dd2 = experiment: as above; details: P. falciparum in erythrocytes, SYBR Green DNA, 72 h; series mostly up to 28.7 µM
Method in brief: as §1

FAB9 = experiment: as above; details: P. falciparum in erythrocytes, SYBR Green DNA, 72 h; series mostly up to 28.7 µM
Method in brief: as §1

HB3 = experiment: as above; details: P. falciparum in erythrocytes, SYBR Green DNA, 72 h; series mostly up to 28.7 µM
Method in brief: as §1

JCK = experiment: as above; details: P. falciparum in erythrocytes, SYBR Green DNA, 72 h; series mostly up to 28.7 µM
Method in brief: as §1

N140 = experiment: as above; details: P. falciparum in erythrocytes, SYBR Green DNA, 72 h; series mostly up to 28.7 µM
Method in brief: as §1

P93_24 = experiment: as above; details: P. falciparum in erythrocytes, SYBR Green DNA, 72 h; series mostly up to 28.7 µM
Method in brief: as §1

P94_40 = experiment: as above; details: P. falciparum in erythrocytes, SYBR Green DNA, 72 h; series mostly up to 28.7 µM
Method in brief: as §1

PAD = experiment: as above; details: P. falciparum in erythrocytes, SYBR Green DNA, 72 h; series mostly up to 28.7 µM
Method in brief: as §1

PC49 = experiment: as above; details: P. falciparum in erythrocytes, SYBR Green DNA, 72 h; series mostly up to 28.7 µM
Method in brief: as §1

[1] = biological target: Muscarinic acetylcholine receptor M1 (Rattus norvegicus) (UniProt P08482); experiment: qHTS Assay for Antagonists of Acetylcholine Muscarinic M1 Receptor: Kinetic Measurement of Intracellular Calcium Response (AID 943); also: nearly all actives have a fitted effect of over 75% in size; also: potency is read from the fitted curve at half-maximal effect;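 as to activity change, negative = inhibition: Fluo-4 calcium signal as peak divided by basal fluorescence over 4 min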
Method in brief: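 Antagonism is measured as inhibition of the carbachol-evoked calcium rise in CHO cells transfected with rat M1. Cells are dye-loaded, exposed to compound for 10 min, then stimulated with 100 nM carbachol (EC80).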

ECU = experiment: qHTS profiling for inhibitors of Plasmodium falciparum proliferation (AID 504749); also: nearly all actives have a fitted effect of over 60% in size; also: potency is read from the fitted curve at half-maximal effect; details: P. falciparum in erythrocytes, SYBR Green DNA, 72 h; series mostly up to 28.7 µM
Method in brief: as §1

[2] = AP1 Signaling Pathway (AID 357; active = well fitted curve in either direction with a large enough effect, not every such curve was filed as active;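 also: ME-180 reporter cells stimulated with EGF at its EC50 level; % is scaled to controls: 0 for no effect and ±100 for the full control effect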); details: ME-180 (cervical carcinoma) AP-1-bla reporter, EGF-induced, beta-lactamase ratio, 5 h; at 7.69 µM (top of the series) unless noted
Method in brief: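 Modulation of EGF-driven AP-1 transcription was assessed with a beta-lactamase reporter in ME-180 cells. Compound and EC50 EGF were co-incubated 5 hours at 37 °C before 2.5-hour CCF4 loading at room temperature and dual-emission reading.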

Sequence of Muscarinic acetylcholine receptor M1 (Rattus norvegicus) (P08482 whole entry, looked up): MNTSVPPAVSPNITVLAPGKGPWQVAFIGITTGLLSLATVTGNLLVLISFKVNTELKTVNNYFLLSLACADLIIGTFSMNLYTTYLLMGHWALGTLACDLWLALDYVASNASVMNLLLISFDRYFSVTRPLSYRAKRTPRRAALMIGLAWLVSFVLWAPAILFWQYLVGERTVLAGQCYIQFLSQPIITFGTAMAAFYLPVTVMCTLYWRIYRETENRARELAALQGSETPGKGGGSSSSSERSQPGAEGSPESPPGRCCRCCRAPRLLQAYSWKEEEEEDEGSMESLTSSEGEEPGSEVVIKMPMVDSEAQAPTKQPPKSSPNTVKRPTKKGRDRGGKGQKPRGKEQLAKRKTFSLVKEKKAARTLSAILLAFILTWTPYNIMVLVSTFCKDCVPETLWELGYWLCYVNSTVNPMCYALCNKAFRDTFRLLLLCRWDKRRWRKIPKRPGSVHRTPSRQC

C=C1/C(=C\C=C2/CCC[C@]3(C)[C@@H]([C@H](C)CCCC(C)(C)O)CC[C@@H]23)C[C@@H](O)C[C@@H]1O
inactive: Potency (3D7) | Potency (AA1029) | Potency (CP185) | Potency (CP238) | Potency (CP247) | Potency (CP260) | Potency (CP265) | Potency (CP305) | Potency (Dd2) | Potency (FAB9) | Potency (HB3) | Potency (JCK) | Potency (N140) | Potency (P93_24) | Potency (P94_40) | Potency (PAD) | Potency (PC49)

NCCC(=O)NCCc1cnc[nH]1
inactive: Potency [1]

CN=C(N)NCCCC(N)C(=O)O (stereo not given)
inactive: Potency (3D7) | Potency (AA1029) | Potency (CP185) | Potency (CP238) | Potency (CP247) | Potency (CP260) | Potency (CP265) | Potency (CP305) | Potency (Dd2) | Potency (ECU) | Potency (FAB9) | Potency (HB3) | Potency (JCK) | Potency (N140) | Potency (P93_24) | Potency (P94_40) | Potency (PAD) | Potency (PC49)

N[C@H](Cc1ccc(O)c(O)c1)C(=O)O
inactive: Potency (3D7) | Potency (AA1029) | Potency (CP185) | Potency (CP238) | Potency (CP247) | Potency (CP260) | Potency (CP265) | Potency (ECU) | Potency (FAB9) | Potency (HB3) | Potency (N140) | Potency (P93_24) | Potency (P94_40) | Potency (PAD) | Potency (PC49)

N=C(N)SCCc1cccc(CCSC(=N)N)c1
inactive: activity change, negative = inhibition [2] 7.41% [at 38 µM]
active: Potency [1] 4.47 µM

NCCNC(=O)c1ccc(Cl)cc1
inactive: activity change, negative = inhibition [2] -4.17% [at 38 µM]

N=C1Sc2ccccc2C2=NCCCN12
inactive: activity change, negative = inhibition [2] 18% [at 38 µM]

CN1C(=O)CCC1c1cccnc1 (stereo not given)
inactive: Potency (3D7) | Potency (AA1029) | Potency (CP185) | Potency (CP238) | Potency (CP247) | Potency (CP260) | Potency (CP265) | Potency (CP305) | Potency (Dd2) | Potency (ECU) | Potency (FAB9) | Potency (HB3) | Potency (JCK) | Potency (N140) | Potency (P93_24) | Potency (P94_40) | Potency (PAD) | Potency (PC49)

O=C(Cc1ccc(Cl)c(Cl)c1)OCCN1CCCC1
active: Potency [1] 14.1 µM
inactive: activity change, negative = inhibition [2] 17.4% [at 38 µM]

OC[C@H]1O[C@@H](n2cnc3c(NCCc4ccccc4)ncnc32)[C@H](O)[C@H]1O
inactive: Potency [1]

COc1cc2c(cc1OC)C(c1ccccc1)CN(C)CC2 (stereo not given)
inactive: Potency (3D7) | Potency (CP185) | Potency (CP238) | Potency (CP260) | Potency (CP305) | Potency (ECU) | Potency (FAB9) | Potency (HB3) | Potency (JCK) | Potency (N140) | Potency (PAD)

CC(C)(C)[C@]1(O)CCN2CC3c4ccccc4CCc4cccc(c43)[C@@H]2C1 (stereo not given in full)
active: Potency (AA1029) 7.94 µM | Potency (Dd2) 10 µM | Potency (ECU) 14.1 µM | Potency (P93_24) 11.2 µM
inactive: Potency (CP305) | Potency (JCK) | Potency (PC49)

NCCCCNS(=O)(=O)c1cccc2c(Cl)cccc12
active: Potency [1] 14.1 µM
inactive: activity change, negative = inhibition [2] -2.83% [at 38 µM]

CC(=O)NCCc1ccc(O)c(O)c1
inactive: activity change, negative = inhibition [2] -4.94% [at 38 µM] | Potency [1]

COC(=O)c1c(-c2cc(OC)c(OC)c(OC)c2)c2ccc(OCc3ccccn3)cc2c(=O)n1-c1ccc(N)cc1
inactive: Potency [1]

COc1ccc(CCNC[C@@H](O)c2ccc(O)cc2)cc1OC
inactive: Potency (3D7) | Potency (AA1029) | Potency (CP185) | Potency (CP238) | Potency (CP247) | Potency (CP260) | Potency (CP265) | Potency (CP305) | Potency (Dd2) | Potency (ECU) | Potency (FAB9) | Potency (HB3) | Potency (JCK) | Potency (N140) | Potency (P93_24) | Potency (P94_40) | Potency (PAD) | Potency (PC49)

CN1C[C@H](C(=O)N[C@]2(C)O[C@@]3(O)C4CCCN4C(=O)[C@H](Cc4ccccc4)N3C2=O)C[C@@H]2c3cccc4[nH]cc(c34)C[C@H]21 (stereo not given in full)
active: Potency (3D7) 8.91 µM | Potency (AA1029) 3.55 µM | Potency (CP185) 7.94 µM | Potency (CP238) 5.62 µM | Potency (CP247) 7.08 µM | Potency (CP260) 2 µM | Potency (CP265) 5.62 µM | Potency (Dd2) 2.82 µM | Potency (ECU) 1.12 µM | Potency (FAB9) 10 µM | Potency (HB3) 2.24 µM | Potency (JCK) 10 µM | Potency (N140) 0.891 µM | Potency (P93_24) 1.41 µM | Potency (P94_40) 3.16 µM | Potency (PAD) 0.355 µM | Potency (PC49) 1.78 µM

CCCC(=O)NCCc1c2n(c3ccc(OC)cc13)Cc1ccccc1-2
inactive: activity change, negative = inhibition [2] -34.8% [at 38 µM] | Potency [1]

CCn1c(=O)c2[nH]c(-c3ccccc3)nc2n(CC)c1=O
inactive: activity change, negative = inhibition [2] -2.19% [at 38 µM]

CC(C)C[C@H]1C(=O)N2CCCC2[C@]2(O)O[C@](NC(=O)[C@@H]3C=C4c5cccc6[nH]c(Br)c(c56)C[C@H]4N(C)C3)(C(C)C)C(=O)N12 (stereo not given in full)
active: Potency (3D7) 3.98 µM | Potency (AA1029) 3.55 µM | Potency (CP185) 11.2 µM | Potency (CP238) 10 µM | Potency (CP247) 8.91 µM | Potency (CP260) 1.58 µM | Potency (CP265) 5.62 µM | Potency (CP305) 10.7 µM | Potency (Dd2) 2.51 µM | Potency (ECU) 3.55 µM | Potency (FAB9) 8.91 µM | Potency (HB3) 2.82 µM | Potency (JCK) 10 µM | Potency (N140) 3.16 µM | Potency (P93_24) 2.82 µM | Potency (P94_40) 2.82 µM | Potency (PAD) 3.98 µM | Potency (PC49) 6.31 µM

— PubChem BioAssay (NCATS)
